Experimental data: article PMC4081100, “A DNA-binding-site landscape and regulatory network analysis for NAC transcription factors in Arabidopsis thaliana”

Columns and labels:
Assay in all cases: universal protein binding microarray (PBM); transcription factors of Arabidopsis thaliana; high values mean tight binding
GST-ANAC092(1-176) = target: T1, GST-ANAC092(1-176) (Arabidopsis thaliana, UniProt Q9FKA0 1-176); conditions: protein: recombinant; tags: GST; chain copies: 2; dsDNA, one strand shown
T1 sequence: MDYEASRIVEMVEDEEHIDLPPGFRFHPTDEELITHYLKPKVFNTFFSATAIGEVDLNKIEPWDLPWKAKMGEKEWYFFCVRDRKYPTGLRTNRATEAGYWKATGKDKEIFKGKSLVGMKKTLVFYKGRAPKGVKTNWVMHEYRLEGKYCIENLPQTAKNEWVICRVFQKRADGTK
Outline: (§1)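 GST-tagged proteins (NAC-domain, full-length or DNA-binding-domain) were induced in cells, with zinc acetate supplied for zinc-finger proteins, then purified on glutathione–Sepharose 4B. Each was tested in duplicate at 200 to 500 nM final on custom all-10-mer Agilent 4 × 180K arrays rendered double-stranded by primer extension. The binding value is the normalised enrichment score (E-score) across gapped and ungapped 8-mers.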

GST-NTL6(1-168) = GST-NTL6(1-168) (Arabidopsis thaliana, UniProt Q9SCK6 1-168); conditions: protein: recombinant; tags: GST; chain copies: 2; dsDNA, one strand shown
GST-NTL6(1-168), sequence (Q9SCK6 1-168): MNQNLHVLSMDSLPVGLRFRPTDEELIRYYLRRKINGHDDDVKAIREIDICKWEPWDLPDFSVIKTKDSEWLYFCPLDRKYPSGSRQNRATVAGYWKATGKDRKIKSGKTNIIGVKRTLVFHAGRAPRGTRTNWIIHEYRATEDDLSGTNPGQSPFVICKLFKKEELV
Outline: as §1

GST-ANAC019 NAC domain = target: T2, GST-ANAC019 NAC domain (Arabidopsis thaliana, UniProt Q9C932 14-162); conditions: protein: recombinant; tags: GST; chain copies: 2; dsDNA, one strand shown
T2 sequence: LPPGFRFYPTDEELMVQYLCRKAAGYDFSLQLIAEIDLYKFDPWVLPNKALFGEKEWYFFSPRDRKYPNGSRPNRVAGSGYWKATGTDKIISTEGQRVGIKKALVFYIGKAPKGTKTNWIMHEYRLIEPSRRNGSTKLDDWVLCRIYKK
Outline: as §1

GST-ANAC055(1-171) = target: T3, GST-ANAC055(1-171) (Arabidopsis thaliana, UniProt Q9LDY8 1-171); conditions: protein: recombinant; tags: GST; chain copies: 2; dsDNA, one strand shown
T3 sequence: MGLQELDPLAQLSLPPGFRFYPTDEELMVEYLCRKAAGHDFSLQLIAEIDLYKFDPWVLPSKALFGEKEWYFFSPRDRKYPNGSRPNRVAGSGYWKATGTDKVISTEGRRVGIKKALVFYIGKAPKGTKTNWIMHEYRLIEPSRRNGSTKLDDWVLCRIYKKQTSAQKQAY
Outline: as §1

GST-ATAF1 NAC domain = target: T4, GST-ATAF1 NAC domain (Arabidopsis thaliana, UniProt Q39013 7-158); conditions: protein: recombinant; tags: GST; chain copies: 2; dsDNA, one strand shown
T4 sequence: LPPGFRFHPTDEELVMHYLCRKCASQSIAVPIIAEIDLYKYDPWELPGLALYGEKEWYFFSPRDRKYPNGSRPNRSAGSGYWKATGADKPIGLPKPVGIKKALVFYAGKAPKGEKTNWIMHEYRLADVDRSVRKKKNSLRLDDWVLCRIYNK
Outline: as §1

[1] = target: T5, GST-ANAC092(1-285) full length (Arabidopsis thaliana, UniProt Q9FKA0 1-285); conditions: protein: recombinant; tags: GST; chain copies: 2; dsDNA, one strand shown
T5 sequence: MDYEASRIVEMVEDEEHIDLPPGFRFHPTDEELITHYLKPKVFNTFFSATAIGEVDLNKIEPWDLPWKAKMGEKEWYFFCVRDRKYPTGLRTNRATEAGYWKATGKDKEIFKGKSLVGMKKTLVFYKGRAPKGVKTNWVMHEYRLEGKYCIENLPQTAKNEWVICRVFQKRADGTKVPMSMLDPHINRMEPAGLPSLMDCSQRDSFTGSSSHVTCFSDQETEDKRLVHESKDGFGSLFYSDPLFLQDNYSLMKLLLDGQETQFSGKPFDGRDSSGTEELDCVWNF
Outline: as §1

GST-NAP(1-166) = target: T6, GST-NAP(1-166) (Arabidopsis thaliana, UniProt O49255 1-166); conditions: protein: recombinant; tags: GST; chain copies: 2; dsDNA, one strand shown
T6 sequence: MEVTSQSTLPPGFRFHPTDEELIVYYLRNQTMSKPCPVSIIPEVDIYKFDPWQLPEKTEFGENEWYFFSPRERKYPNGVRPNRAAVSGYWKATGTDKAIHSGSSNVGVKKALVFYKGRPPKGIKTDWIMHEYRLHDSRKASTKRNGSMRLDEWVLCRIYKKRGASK
Outline: as §1

GST-NST2(1-184) = target: T7, GST-NST2(1-184) (Arabidopsis thaliana, UniProt Q9M274 1-184); conditions: protein: recombinant; tags: GST; chain copies: 2; dsDNA, one strand shown
T7 sequence: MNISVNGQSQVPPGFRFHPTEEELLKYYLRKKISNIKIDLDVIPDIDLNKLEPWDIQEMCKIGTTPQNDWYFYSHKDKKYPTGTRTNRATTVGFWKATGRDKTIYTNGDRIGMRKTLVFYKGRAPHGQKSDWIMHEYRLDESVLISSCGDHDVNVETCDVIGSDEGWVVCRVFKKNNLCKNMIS
Outline: as §1

GST-NTL8 NAC domain = target: T8, GST-NTL8 NAC domain (Arabidopsis thaliana, UniProt Q9XIN7 14-156); conditions: protein: recombinant; tags: GST; chain copies: 2; dsDNA, one strand shown
T8 sequence: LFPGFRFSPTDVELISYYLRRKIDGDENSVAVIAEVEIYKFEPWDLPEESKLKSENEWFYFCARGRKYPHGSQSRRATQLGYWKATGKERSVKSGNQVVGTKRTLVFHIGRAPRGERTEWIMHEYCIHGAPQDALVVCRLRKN
Outline: as §1

GST-SND1(1-203) = target: T9, GST-SND1(1-203) (Arabidopsis thaliana, UniProt Q9LPI7 1-203); conditions: protein: recombinant; tags: GST; chain copies: 2; dsDNA, one strand shown
T9 sequence: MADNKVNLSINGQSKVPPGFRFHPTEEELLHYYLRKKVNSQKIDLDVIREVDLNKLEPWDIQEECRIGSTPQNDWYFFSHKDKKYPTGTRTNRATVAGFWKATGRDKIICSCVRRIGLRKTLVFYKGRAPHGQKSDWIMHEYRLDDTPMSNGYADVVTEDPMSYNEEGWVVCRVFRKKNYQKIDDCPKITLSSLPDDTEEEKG
Outline: as §1

GST-VND3 NAC domain = target: T10, GST-VND3 NAC domain (Arabidopsis thaliana, UniProt Q9FH59 12-162); conditions: protein: recombinant; tags: GST; chain copies: 2; dsDNA, one strand shown
T10 sequence: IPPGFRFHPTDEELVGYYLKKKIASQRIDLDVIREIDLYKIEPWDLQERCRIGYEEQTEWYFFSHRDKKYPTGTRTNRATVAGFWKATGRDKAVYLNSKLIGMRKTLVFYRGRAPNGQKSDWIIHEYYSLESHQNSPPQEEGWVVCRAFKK
Outline: as §1

GST-VND7 NAC domain = target: T11, GST-VND7 NAC domain (Arabidopsis thaliana, UniProt Q9C8W9 9-158); conditions: protein: recombinant; tags: GST; chain copies: 2; dsDNA, one strand shown
T11 sequence: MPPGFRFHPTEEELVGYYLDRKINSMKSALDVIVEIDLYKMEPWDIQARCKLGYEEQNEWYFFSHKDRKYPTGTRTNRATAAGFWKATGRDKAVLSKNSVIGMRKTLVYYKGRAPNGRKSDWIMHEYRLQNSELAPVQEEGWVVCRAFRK
Outline: as §1

GST-WRKY1(266-371) = GST-WRKY1(266-371) (Arabidopsis thaliana, UniProt Q9SI37 266-371); conditions: protein: recombinant; tags: GST; dsDNA, one strand shown
GST-WRKY1(266-371), sequence (Q9SI37 266-371): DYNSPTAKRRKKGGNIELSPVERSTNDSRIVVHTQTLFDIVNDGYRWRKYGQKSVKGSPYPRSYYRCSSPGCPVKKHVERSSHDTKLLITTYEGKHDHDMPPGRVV
Outline: as §1

Sequence	binding signal (GST-ANAC092(1-176))	binding signal (GST-NTL6(1-168))	binding signal (GST-ANAC019 NAC domain)	binding signal (GST-ANAC055(1-171))	binding signal (GST-ATAF1 NAC domain)	binding signal [1]	binding signal (GST-NAP(1-166))	binding signal (GST-NST2(1-184))	binding signal (GST-NTL8 NAC domain)	binding signal (GST-SND1(1-203))	binding signal (GST-VND3 NAC domain)	binding signal (GST-VND7 NAC domain)	binding signal (GST-WRKY1(266-371))
TAACGTAA	0.452 E-score	0.135 E-score	0.25 E-score	0.254 E-score	0.34 E-score	0.449 E-score	0.309 E-score	0.402 E-score	0.174 E-score	0.488 E-score	0.375 E-score	0.413 E-score	0.0682 E-score
AGACGCAA	0.453 E-score	0.0768 E-score	0.222 E-score	0.246 E-score	0.262 E-score	0.462 E-score	0.433 E-score	0.242 E-score	0.107 E-score	0.265 E-score	0.295 E-score	0.276 E-score	0.0554 E-score
CACGAAAG	0.407 E-score	0.109 E-score	0.25 E-score	0.216 E-score	0.133 E-score	0.411 E-score	0.17 E-score	0.189 E-score	0.121 E-score	0.184 E-score	0.191 E-score	0.132 E-score	0.0838 E-score
AATGCGTG	0.434 E-score	0.147 E-score	0.324 E-score	0.227 E-score	0.271 E-score	0.44 E-score	0.227 E-score	0.243 E-score	–	0.288 E-score	0.286 E-score	0.254 E-score	0.087 E-score
CAAGGAAA	0.231 E-score	0.31 E-score	0.165 E-score	0.147 E-score	0.167 E-score	0.241 E-score	0.0952 E-score	0.189 E-score	0.46 E-score	0.242 E-score	0.202 E-score	0.181 E-score	0.0889 E-score
CGTCAAAC	0.109 E-score	0.0906 E-score	0.0928 E-score	0.163 E-score	0.147 E-score	0.134 E-score	0.0647 E-score	0.159 E-score	–	0.198 E-score	0.145 E-score	0.129 E-score	0.44 E-score
